Reference: PubChem BioAssay (NCATS)
Inconclusive results are not listed. The source made the active and inactive calls. Calls follow the shape of the dose curve; as a rule, active = well fitted inhibition curve with a large enough effect; inconclusive = small, poorly fitted or top-dose-only effect; inactive = flat fitted curve, though single readings scatter.

These molecules were tested on CRL-7250 (assay: qHTS assay to identify novel small-molecules to repurpose for Merkel cell carcinoma treatment (AID 1296009; also: nearly all actives have a fitted effect of over 60% in size)). Details: MCC and control cell lines, CellTiter-Glo viability, 72 h; at 44.8 µM (top of the series) unless noted.
How it was run: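 qHTS format: cells treated with library compounds in DMSO across 8 (NPC) or 11 (MIPE) concentrations. Readout after 72 hr at 37 degree celsius was CellTiter-Glo luminescence.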

Compound | outcome
Cc1[nH]cnc1-c1ccc(Cl)cc1 | inactive
O=C(NCC1CCCCN1)c1cc(OCC(F)(F)F)ccc1OCC(F)(F)F (configuration not stated) | inactive
CCN1CCN(C(=O)N[C@@H](C(=O)N[C@@H]2C(=O)N3[C@@H]2SC(C)(C)[C@H]3C(=O)O)c2ccccc2)C(=O)C1=O | inactive
CCCCCCCCCCCCCCCC(=O)NCCO | inactive
CCOc1nc2cccc(C(=O)O)c2n1Cc1ccc(-c2ccccc2-c2nn[nH]n2)cc1 | inactive
COc1cc(C(=O)NS(=O)(=O)c2ccccc2C)ccc1Cc1cn(C)c2ccc(NC(=O)OC3CCCC3)cc12 | inactive
CS(=O)(=O)c1ccc([C@@H](O)[C@@H](CF)NC(=O)C(Cl)Cl)cc1 | inactive
O=c1[nH]c(=O)n([C@H]2C[C@H](O)[C@@H](CO)O2)cc1I | inactive
CN(C)C(=O)Oc1ccc[n+](C)c1 | inactive
NC(=O)NC1N=C([O][Al])NC1=O (configuration not stated) | inactive
O=C(O)c1ccccc1-c1ccc(C(F)(F)F)cc1 | inactive
CCNC(=O)/C=C/c1cccc(Br)c1 | inactive
CCCCCCCCCCCCCCCCCC(=O)OCC(O)CO (configuration not stated) | inactive
O=C1CN(/N=C/c2ccc([N+](=O)[O-])o2)C(=O)N1 | inactive
CCN1CCC[C@H]1CNC(=O)c1c(O)c(Cl)cc(Cl)c1OC | inactive
C[C@H](NC(CCc1ccccc1)C(=O)O)C(=O)N1CCC[C@H]1C(=O)O (some centres not stated) | inactive
CC(C)(Oc1ccc(Cl)cc1)C(=O)O | inactive
CO/N=C(/C(=O)N[C@@H]1C(=O)N2C(C(=O)OCOC(=O)C(C)(C)C)=C(C)CS[C@H]12)c1csc(N)n1 | inactive
CC(=O)CC(c1ccccc1)c1c(O)c2ccccc2oc1=O (configuration not stated) | inactive

Compound | outcome
NS(=O)(=O)c1cc2c(cc1Cl)NC(C(Cl)Cl)NS2(=O)=O (configuration not stated) | inactive
CC(=O)NC[C@H]1CN(c2ccc(N3CCOCC3)c(F)c2)C(=O)O1 | inactive
O=S(=O)(O)CCS | inactive
Nc1ncnc2c1ncn2[C@@H]1O[C@H](COP(=O)(O)O)[C@@H](O)[C@H]1O | inactive
CC(=O)N(CC(O)CO)c1c(I)c(C(=O)NCC(O)CO)c(I)c(C(=O)NCC(O)CO)c1I (configuration not stated) | inactive
Cc1cc(C(C#N)c2ccc(Cl)cc2)c(Cl)cc1NC(=O)c1cc(I)cc(I)c1O (configuration not stated) | inactive
CC[C@H]1OC(=O)[C@H](C)[C@@H](O[C@H]2C[C@@](C)(OC)[C@@H](O)[C@H](C)O2)[C@H](C)[C@@H](O[C@@H]2O[C@H](C)C[C@H](N(C)C)[C@@H]2O)[C@](C)(O)C[C@@H](C)CN(C)[C@H](C)[C@@H](O)[C@]1(C)O | inactive
COc1cc(/C=C/C(N)=O)cc(OC)c1OC | inactive
CCOC(=O)O[C@]1(C(=O)OCCl)CC[C@H]2[C@@H]3CCC4=CC(=O)C=C[C@]4(C)[C@H]3[C@@H](O)C[C@@]21C | inactive
Cc1cc(CCCOc2c(C)cc(-c3noc(C(F)(F)F)n3)cc2C)on1 | inactive
CC(=O)CC/C=C(\C)CC/C=C(\C)CC/C=C(\C)CCC=C(C)C | inactive
CO[C@@]1(NC(=O)Cc2cccs2)C(=O)N2C(C(=O)O)=C(COC(N)=O)CS[C@@H]21 | inactive
c1ccc2sc(SN3CCOCC3)nc2c1 | inactive
CCCCN(CCCC)CCCOC(=O)c1ccc(N)cc1 | inactive
Cc1cnc(NS(=O)(=O)c2ccc(N)cc2)nc1 | inactive
CCOC(=O)C1=C(C)NC(C)=C(C(=O)OC)C1c1cccc([N+](=O)[O-])c1 (configuration not stated) | inactive
COc1cc2c(Nc3ccc(Br)cc3F)ncnc2cc1OCC1CCN(C)CC1 | inactive
O=C(CCCl)NCCc1ccccc1 | inactive
